# Inconclusive results are not listed. Entries that show only a call come without a potency. Active and inactive are the calls of the source. Calls come from the whole dose curve; as a rule, active = well fitted inhibition curve with a large enough effect; inconclusive = small, poorly fitted or top-dose-only effect, or effect the other way; inactive = flat fitted curve, though single readings scatter.
# Molecular target: ATP-dependent 6-phosphofructokinase (Trypanosoma brucei brucei) (UniProt O15648)
# Sequence (O15648 whole entry, looked up): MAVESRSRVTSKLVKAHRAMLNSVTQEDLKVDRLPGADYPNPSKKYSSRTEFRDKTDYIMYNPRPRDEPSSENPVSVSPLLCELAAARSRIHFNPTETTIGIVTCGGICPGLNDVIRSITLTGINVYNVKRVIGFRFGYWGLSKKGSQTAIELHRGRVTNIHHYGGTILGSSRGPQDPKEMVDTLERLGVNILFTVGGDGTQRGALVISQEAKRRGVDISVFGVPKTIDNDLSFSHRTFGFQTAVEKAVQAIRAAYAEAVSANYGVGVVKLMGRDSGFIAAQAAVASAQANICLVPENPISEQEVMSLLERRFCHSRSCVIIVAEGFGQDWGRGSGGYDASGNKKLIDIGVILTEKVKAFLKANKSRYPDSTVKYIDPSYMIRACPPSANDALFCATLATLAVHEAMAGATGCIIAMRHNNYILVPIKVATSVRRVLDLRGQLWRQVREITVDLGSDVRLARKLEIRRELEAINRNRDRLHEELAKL
# Test: qHTS Validation Assay to Find Inhibitors of T. brucei phosphofructokinase (AID 485368)
# Conditions: T. brucei PFK enzyme assay, qHTS 7-point titration; series mostly up to 57.5 µM
# Text: NIH Molecular Libraries Probe Production Network [MLPCN]
# NIH Chemical Genomics Center [NCGC]
# PI Name: Malcolm Walkinshaw, University of Edinburgh
# Various species of the protozoan family Trypanosomatidae are responsible for a range of serious human diseases in tropical and subtropical areas of the world. […] Many of the disorders caused by trypanosomatids are fatal if left untreated, but most currently used drugs are inefficient and toxic.
# Oxidative metabolism involving the mitochondrial tricarboxylic acid cycle and oxidative phosphorylation are repressed in these parasites, and recent RNA interference (RNAi) experiments have shown that even partial depletion of certain individual glycolytic enzymes can lead to the death of cultured parasites. One such glycolytic enzyme, phosphofructokinase (PFK), catalyzes the formation of fructose-1,6-bisphosphate (F1,6BP) and ADP from fructose-6-phosphate (F6P) and ATP, and in many metabolic circumstances makes an important contribution to the control of flux through the glycolytic pathway. As a specific glycolytic target, PFK is particularly attractive as it catalyzes the first irreversible step in glycolysis, and structural and kinetic studies have shown very substantial and essential differences from corresponding host enzymes, allowing for the discovery of parasite-selective inhibitors.
# The goal of this screen is to find small-molecule inhibitors of T. brucei PFK using a biochemical assay that measures PFK activity as a function of ADP production. A luminescence-based assay for T. brucei PFK activity has been developed which uses luciferase to detect production of ADP. Traditional luciferase-based nucleotide detection reagents rely on ATP production as a direct substrate for the luciferase reaction; however, PFK catalyzes the transfer of a phosphate from ATP to F6P, resulting in the net depletion of ATP. To directly measure the ADP product of the PFK reaction, we used the ADP-Glo detection kit (Promega), which utilizes two separate reactions to 1) deplete all remaining uncatalyzed ATP and 2) convert all remaining ADP to ATP, which is then detected through a traditional luciferase-coupled reaction. Compounds were screened as a concentration-titration series that ranged from 57 uM to 0.7 nM.
# NCGC Assay Protocol Summary:
# Substrate buffer was dispensed into white, solid 1536-well plates at 3uL/well in 0.1M triethanolamine (TEA) buffer, pH 8.0, containing final concentrations of 5 mM MgCl2, 0.01% Tween20, 0.5 mM fructose-6-phosphate (F6P) and 0.1mM ATP. Then, 23 nL of compounds or DMSO were delivered to each well using a pin tool. One uL T. brucei PFK (0.1M TEA, 0.01% Tween20, 0.1% bovine serum albumin (BSA) and 1.25nM PFK, final concentrations) was then dispensed, and plates were incubated at room temperature for 45 min. The luminescent detection reagent, ADP-Glo (Promega), was then added in two steps: the first reagent, ADP-Glo (which converts remaining uncatalyzed ATP), was added at 2.5uL/well and incubated for ten minutes at room temperature, and the second component, Kinase Detection reagent (which converts ADP to ATP as a substrate for luciferase-based luminescence), was added immediately after at 5uL/well, followed by one final ten minute room temperature incubation. The plates were measured on a ViewLux plate reader for luminescent signal using a clear filter with a one second exposure. The %Activity was determined from the corrected luminescence values. As no specific T. brucei PFK inhibitors have been identified in the literature, 1x (1.25nM) and 0x PFK enzyme controls (untreated) were included to normalize %Activity of identified inhibitors; 0x enzyme values corresponded to 100%Activity (full inhibition), while 1x PFK enzyme values were used to normalize 0%Activity (no inhibition).
# Concentration-response curves were fitted to the signals arising from the resulting luminescence. […]
# Potency is the fitted concentration of half-maximal effect.
row,SMILES,Potency
1,NC(N)=NCCCCN=C(N)N,inactive
2,Brc1ccc([C@H]2CN3CCSC3=N2)cc1,inactive
3,Cc1nn(-c2ccccc2)c(C)c1/C=N/N1CCN(Cc2ccccc2)CC1,inactive
4,O=[N+]([O-])c1ccc(-c2nc(-c3ccc(F)cc3)c(-c3ccncc3)[nH]2)cc1,inactive
5,Nc1ncnc2n[nH]c(Nc3ccc(F)cc3)c12,inactive
6,CCN(CC)CCNC(=O)c1ccc(NS(C)(=O)=O)cc1,inactive
7,COC(=O)C1=CO[C@@H](O)[C@@H]2C(CO)=CC[C@H]12,inactive
8,O=C1NC(=O)/C(=C/c2ccc3c(c2)OC(F)(F)O3)S1,inactive
9,CC(C)N(CCC(=O)c1ccc2ccccc2c1)Cc1ccccc1,13.5 µM (active)
10,Cn1cnc2c(NCc3ccccc3)nc(NCCO)nc21,inactive
11,Clc1ccc2c(c1)N=C(N1CCNCC1)c1ccccc1N2,inactive
12,COc1ccccc1N1CCN(CCN2C(=O)CC3(CCCC3)CC2=O)CC1,inactive
